Tests used:
Assay in all cases: DAPPL (digital affinity profiling via proximity ligation, sequencing); 10 mM Tris-HCl pH 7.5, 50 mM NaCl, 1 mM DTT, 4% glycerol, room temperature, 30 min; GST-TFs on glutathione beads, 16-mer random dsDNA library, 0.1% formaldehyde crosslink after washing; high values mean tight binding
[1] = target: T1, FEV (Homo sapiens, UniProt Q99581 1-238); conditions: protein: recombinant; tags: N-terminal GST; dsDNA, one strand shown
T1 sequence: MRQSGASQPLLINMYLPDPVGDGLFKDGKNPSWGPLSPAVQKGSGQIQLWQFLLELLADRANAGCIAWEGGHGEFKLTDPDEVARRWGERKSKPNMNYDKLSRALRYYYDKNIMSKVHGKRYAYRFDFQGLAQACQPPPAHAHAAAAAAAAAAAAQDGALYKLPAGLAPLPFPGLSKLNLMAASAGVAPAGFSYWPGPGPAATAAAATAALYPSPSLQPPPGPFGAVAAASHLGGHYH
Summary of the method: (§1)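 After expression in yeast as GST fusions, human transcription factors were bound to glutathione beads, DNA-barcoded and mixed with a tag-only sample. The pools were incubated with 200 nmole of a 16-mer random double-stranded DNA library in Tris/NaCl/DTT/glycerol buffer (30 min, room temperature), washed and crosslinked with 0.1% formaldehyde. Proximity ligation with BsaI/T4 ligase ran for 1 h at 37 °C, before PCR amplification and sequencing on an Illumina NextSeq500. Binding signal is a hexamer's read frequency for a factor divided by its frequency for the tag-only sample.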

[2] = target: ETV5 (Homo sapiens, UniProt P41161 1-510); conditions: protein: recombinant; tags: N-terminal GST; dsDNA, one strand shown
Summary of the method: as §1

[3] = target: HSF1 (Homo sapiens, UniProt Q00613 1-529); conditions: protein: recombinant; tags: N-terminal GST; chain copies: 3; dsDNA, one strand shown
Summary of the method: as §1

[4] = target: T2, SPIC (Homo sapiens, UniProt Q8N5J4 1-248); conditions: protein: recombinant; tags: N-terminal GST; dsDNA, one strand shown
T2 sequence: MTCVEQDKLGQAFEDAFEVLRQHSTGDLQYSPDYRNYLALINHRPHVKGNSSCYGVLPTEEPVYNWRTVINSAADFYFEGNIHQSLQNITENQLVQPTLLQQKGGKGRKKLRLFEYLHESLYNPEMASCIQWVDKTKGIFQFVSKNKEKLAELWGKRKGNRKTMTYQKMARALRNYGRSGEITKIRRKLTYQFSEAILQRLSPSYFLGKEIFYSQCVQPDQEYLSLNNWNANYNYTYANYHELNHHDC
Summary of the method: as §1

[5] = target: ELF4 (Homo sapiens, UniProt Q99607 1-663); conditions: protein: recombinant; tags: N-terminal GST; dsDNA, one strand shown
Summary of the method: as §1

[6] = target: T3, ELK4 (Homo sapiens, UniProt P28324-2 1-405); conditions: protein: recombinant; tags: N-terminal GST; dsDNA, one strand shown
T3 sequence: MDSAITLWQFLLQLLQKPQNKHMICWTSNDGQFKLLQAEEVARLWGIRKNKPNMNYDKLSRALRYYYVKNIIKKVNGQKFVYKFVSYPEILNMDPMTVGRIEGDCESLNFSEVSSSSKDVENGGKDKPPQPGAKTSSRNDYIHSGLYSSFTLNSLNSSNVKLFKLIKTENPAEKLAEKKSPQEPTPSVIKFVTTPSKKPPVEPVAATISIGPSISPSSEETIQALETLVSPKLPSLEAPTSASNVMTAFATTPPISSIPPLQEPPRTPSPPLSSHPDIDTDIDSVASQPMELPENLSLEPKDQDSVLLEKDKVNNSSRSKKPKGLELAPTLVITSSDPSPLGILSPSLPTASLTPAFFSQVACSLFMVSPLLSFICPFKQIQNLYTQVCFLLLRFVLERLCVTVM
Summary of the method: as §1

[7] = target: T4, ETV2 (Homo sapiens, UniProt O00321 1-342); conditions: protein: recombinant; tags: N-terminal GST; dsDNA, one strand shown
T4 sequence: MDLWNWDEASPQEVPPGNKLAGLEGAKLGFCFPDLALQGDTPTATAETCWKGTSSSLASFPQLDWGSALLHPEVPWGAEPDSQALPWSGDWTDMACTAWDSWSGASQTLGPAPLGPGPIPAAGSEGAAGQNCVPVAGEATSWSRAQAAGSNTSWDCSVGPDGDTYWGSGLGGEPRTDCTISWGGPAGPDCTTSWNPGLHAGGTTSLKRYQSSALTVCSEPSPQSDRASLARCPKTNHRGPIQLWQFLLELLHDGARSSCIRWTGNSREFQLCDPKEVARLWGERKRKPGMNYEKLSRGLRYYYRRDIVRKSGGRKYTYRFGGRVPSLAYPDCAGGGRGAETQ
Summary of the method: as §1

[8] = target: T5, ELF3 (Homo sapiens, UniProt P78545 1-371); conditions: protein: recombinant; tags: N-terminal GST; dsDNA, one strand shown
T5 sequence: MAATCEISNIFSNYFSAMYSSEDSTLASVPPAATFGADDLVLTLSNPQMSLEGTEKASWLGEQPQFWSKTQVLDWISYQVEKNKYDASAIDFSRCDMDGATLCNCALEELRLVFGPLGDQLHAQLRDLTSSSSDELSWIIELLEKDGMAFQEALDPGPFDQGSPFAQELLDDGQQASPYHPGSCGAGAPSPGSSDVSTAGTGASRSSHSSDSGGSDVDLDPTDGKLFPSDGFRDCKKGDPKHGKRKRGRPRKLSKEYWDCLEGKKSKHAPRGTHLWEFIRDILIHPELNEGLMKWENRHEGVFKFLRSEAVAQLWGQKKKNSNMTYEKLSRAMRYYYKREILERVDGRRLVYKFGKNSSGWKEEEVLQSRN
Summary of the method: as §1

[9] = target: CRX (Homo sapiens, UniProt O43186 1-299); conditions: protein: recombinant; tags: N-terminal GST; dsDNA, one strand shown
Summary of the method: as §1

[10] = target: ETV1 (Homo sapiens, UniProt P50549 1-477); conditions: protein: recombinant; tags: N-terminal GST; dsDNA, one strand shown
Summary of the method: as §1

[11] = target: T6, ERF (Homo sapiens, UniProt P50548 1-548); conditions: protein: recombinant; tags: N-terminal GST; dsDNA, one strand shown
T6 sequence: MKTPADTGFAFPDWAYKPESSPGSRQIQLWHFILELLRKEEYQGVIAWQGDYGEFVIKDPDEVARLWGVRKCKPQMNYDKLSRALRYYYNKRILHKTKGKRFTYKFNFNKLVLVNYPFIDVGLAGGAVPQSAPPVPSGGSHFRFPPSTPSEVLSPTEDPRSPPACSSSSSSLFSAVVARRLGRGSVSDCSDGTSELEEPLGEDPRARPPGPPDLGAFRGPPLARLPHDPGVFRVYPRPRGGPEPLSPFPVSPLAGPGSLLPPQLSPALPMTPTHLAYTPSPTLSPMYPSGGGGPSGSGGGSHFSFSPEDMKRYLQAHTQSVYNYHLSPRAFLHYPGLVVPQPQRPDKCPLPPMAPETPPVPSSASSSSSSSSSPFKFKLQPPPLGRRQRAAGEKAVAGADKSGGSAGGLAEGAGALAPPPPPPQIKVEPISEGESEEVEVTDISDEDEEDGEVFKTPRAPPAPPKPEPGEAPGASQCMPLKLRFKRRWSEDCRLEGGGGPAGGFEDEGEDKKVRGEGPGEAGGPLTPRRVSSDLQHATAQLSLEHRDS
Summary of the method: as §1

[12] = target: T7, ETV3L (Homo sapiens, UniProt Q6ZN32 1-361); conditions: protein: recombinant; tags: N-terminal GST; dsDNA, one strand shown
T7 sequence: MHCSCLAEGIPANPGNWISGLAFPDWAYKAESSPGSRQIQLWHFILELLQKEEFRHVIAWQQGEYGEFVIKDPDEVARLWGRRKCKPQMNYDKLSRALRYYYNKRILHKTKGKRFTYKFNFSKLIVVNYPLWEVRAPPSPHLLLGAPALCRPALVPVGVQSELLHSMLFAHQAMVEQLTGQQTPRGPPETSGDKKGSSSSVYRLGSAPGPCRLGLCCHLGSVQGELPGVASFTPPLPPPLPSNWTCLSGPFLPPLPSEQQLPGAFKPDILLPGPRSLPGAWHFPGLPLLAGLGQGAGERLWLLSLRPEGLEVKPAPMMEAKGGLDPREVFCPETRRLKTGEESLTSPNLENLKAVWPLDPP
Summary of the method: as §1

[13] = target: T8, ETS2 (Homo sapiens, UniProt P15036 1-469); conditions: protein: recombinant; tags: N-terminal GST; dsDNA, one strand shown
T8 sequence: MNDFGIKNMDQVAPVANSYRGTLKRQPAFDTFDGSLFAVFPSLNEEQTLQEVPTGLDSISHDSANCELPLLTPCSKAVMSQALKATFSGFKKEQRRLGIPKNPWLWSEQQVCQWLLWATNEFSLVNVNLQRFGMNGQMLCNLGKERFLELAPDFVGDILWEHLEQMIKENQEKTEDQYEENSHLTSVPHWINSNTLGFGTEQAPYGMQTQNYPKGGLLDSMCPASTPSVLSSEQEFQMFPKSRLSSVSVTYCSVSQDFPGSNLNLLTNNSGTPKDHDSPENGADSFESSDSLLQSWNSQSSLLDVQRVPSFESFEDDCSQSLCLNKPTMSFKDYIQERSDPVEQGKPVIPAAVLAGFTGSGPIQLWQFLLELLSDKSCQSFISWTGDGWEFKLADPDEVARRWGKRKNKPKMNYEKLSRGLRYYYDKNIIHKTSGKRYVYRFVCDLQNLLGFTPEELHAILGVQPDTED
Summary of the method: as §1

[14] = target: T9, SPDEF (Homo sapiens, UniProt O95238 1-335); conditions: protein: recombinant; tags: N-terminal GST; dsDNA, one strand shown
T9 sequence: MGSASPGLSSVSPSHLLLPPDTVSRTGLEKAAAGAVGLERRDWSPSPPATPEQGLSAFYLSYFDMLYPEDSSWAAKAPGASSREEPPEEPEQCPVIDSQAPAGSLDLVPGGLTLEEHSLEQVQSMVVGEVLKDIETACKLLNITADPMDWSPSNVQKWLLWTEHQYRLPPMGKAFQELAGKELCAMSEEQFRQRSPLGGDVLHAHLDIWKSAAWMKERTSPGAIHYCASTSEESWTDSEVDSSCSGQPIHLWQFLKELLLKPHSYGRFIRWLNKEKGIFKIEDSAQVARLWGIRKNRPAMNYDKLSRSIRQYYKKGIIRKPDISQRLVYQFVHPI
Summary of the method: as §1

[15] = target: T10, ETV7 (Homo sapiens, UniProt Q9Y603 1-341); conditions: protein: recombinant; tags: N-terminal GST; dsDNA, one strand shown
T10 sequence: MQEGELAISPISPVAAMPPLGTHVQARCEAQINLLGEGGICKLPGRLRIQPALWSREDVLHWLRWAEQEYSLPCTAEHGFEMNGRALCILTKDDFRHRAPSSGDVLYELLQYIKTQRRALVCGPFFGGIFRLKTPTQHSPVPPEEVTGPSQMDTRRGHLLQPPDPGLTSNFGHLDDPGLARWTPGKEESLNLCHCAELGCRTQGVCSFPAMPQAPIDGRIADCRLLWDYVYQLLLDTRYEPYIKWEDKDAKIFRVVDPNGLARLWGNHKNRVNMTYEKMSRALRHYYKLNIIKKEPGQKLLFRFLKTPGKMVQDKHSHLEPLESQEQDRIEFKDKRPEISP
Summary of the method: as §1

[16] = target: T11, ELF5 (Homo sapiens, UniProt Q9UKW6-2 1-255); conditions: protein: recombinant; tags: N-terminal GST; dsDNA, one strand shown
T11 sequence: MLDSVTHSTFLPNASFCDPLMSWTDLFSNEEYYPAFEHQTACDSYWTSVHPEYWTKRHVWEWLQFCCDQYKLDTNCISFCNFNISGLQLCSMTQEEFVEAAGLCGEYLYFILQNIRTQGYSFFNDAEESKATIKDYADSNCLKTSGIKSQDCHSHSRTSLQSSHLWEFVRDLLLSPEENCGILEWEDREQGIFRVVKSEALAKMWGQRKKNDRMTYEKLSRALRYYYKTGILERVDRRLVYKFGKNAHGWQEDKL
Summary of the method: as §1

[17] = target: T12, ETV3 (Homo sapiens, UniProt P41162-2 1-143); conditions: protein: recombinant; tags: N-terminal GST; dsDNA, one strand shown
T12 sequence: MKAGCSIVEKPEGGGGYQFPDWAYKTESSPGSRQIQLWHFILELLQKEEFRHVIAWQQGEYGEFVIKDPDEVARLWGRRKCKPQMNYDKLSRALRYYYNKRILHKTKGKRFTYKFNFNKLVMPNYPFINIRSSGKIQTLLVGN
Summary of the method: as §1

[18] = target: ETV6 (Homo sapiens, UniProt P41212 1-452); conditions: protein: recombinant; tags: N-terminal GST; dsDNA, one strand shown
Summary of the method: as §1

Chain of ETV5 (P41161 whole entry): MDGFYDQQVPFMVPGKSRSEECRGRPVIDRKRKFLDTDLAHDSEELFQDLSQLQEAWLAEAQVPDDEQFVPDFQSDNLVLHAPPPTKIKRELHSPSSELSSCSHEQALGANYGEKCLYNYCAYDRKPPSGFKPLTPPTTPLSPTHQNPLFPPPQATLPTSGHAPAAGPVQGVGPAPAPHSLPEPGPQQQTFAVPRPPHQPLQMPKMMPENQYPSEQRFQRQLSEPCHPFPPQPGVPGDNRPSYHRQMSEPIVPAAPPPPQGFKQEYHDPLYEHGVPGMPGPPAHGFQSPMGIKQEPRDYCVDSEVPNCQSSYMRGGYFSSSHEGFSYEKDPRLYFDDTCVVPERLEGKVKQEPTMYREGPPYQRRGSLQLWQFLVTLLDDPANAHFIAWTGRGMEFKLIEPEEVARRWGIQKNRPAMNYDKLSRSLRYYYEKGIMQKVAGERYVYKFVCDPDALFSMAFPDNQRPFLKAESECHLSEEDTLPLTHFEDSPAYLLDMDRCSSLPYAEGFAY
Chain of ETV1 (P50549 whole entry): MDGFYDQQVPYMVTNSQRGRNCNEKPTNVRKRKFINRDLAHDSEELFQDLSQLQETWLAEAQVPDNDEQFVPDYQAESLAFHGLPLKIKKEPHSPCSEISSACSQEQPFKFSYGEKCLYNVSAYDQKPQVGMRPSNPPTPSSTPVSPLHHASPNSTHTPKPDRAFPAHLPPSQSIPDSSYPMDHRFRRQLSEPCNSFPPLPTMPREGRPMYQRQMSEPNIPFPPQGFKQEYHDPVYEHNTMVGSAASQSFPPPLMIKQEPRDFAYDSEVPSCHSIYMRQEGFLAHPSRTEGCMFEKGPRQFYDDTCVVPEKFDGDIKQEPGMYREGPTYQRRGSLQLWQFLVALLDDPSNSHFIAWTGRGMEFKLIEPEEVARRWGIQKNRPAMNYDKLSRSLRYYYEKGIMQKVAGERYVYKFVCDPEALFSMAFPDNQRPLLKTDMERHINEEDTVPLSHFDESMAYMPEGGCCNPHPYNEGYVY
Chain of CRX (O43186 whole entry): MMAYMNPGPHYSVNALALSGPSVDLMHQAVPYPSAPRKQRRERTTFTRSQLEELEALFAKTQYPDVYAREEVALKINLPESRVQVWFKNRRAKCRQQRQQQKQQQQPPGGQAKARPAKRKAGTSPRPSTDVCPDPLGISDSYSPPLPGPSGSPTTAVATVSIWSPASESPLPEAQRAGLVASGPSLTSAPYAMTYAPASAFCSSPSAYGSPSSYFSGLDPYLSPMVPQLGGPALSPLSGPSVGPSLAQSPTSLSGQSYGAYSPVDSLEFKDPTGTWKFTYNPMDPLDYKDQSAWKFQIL
Chain of ELF4 (Q99607 whole entry): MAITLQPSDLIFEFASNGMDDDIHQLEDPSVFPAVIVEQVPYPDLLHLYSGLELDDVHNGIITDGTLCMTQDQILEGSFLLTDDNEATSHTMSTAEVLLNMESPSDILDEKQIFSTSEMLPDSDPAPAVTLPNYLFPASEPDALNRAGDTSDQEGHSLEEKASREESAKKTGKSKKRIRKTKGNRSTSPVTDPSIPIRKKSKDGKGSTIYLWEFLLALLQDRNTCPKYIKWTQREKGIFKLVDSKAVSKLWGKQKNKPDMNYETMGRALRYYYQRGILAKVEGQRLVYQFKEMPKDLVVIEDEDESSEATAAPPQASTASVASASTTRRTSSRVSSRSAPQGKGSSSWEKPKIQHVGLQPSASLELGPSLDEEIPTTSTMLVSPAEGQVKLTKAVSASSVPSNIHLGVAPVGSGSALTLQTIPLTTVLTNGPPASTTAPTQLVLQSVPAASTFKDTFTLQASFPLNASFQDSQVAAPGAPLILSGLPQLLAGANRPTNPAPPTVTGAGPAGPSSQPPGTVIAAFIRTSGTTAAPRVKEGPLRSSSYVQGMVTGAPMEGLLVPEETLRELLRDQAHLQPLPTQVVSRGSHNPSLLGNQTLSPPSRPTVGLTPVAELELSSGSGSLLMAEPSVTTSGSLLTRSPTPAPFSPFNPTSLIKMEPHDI
Chain of HSF1 (Q00613 whole entry): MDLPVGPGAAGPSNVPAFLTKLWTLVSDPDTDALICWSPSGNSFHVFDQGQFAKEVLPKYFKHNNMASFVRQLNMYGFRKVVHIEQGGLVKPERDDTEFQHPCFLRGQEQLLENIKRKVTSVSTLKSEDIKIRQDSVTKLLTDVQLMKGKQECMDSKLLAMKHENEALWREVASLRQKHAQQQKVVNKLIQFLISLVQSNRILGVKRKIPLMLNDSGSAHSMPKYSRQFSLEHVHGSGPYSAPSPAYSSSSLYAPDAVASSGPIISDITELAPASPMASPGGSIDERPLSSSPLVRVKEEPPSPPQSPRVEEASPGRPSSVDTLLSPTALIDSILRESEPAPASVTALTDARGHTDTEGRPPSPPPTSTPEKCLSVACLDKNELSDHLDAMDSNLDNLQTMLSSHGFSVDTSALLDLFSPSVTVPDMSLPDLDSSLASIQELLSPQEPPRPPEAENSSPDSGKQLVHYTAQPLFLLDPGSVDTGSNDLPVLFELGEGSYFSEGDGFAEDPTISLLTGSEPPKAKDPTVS
Chain of ETV6 (P41212 whole entry): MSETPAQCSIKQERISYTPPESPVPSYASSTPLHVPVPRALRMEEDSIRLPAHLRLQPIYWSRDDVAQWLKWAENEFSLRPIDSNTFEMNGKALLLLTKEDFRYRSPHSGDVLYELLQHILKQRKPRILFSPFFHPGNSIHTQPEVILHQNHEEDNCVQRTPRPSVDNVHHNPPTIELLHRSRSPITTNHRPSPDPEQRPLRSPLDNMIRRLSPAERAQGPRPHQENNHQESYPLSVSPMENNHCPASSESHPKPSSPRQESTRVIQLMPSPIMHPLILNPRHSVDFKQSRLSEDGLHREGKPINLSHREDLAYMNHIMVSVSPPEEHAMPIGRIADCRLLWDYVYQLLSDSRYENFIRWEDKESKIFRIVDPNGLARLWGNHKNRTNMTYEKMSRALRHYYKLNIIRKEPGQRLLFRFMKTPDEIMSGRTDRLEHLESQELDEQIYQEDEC

For ACTCTG, the binding signal [1] was 1.27 fold enrichment (6-mer frequency, TF over GST control), the binding signal [2] was 1.27 fold enrichment (6-mer frequency, TF over GST control) and the binding signal [3] was 1.12 fold enrichment (6-mer frequency, TF over GST control). The binding signal [4] was 1.51 fold enrichment (6-mer frequency, TF over GST control), the binding signal [5] was 1.24 fold enrichment (6-mer frequency, TF over GST control) and the binding signal [6] was 1.23 fold enrichment (6-mer frequency, TF over GST control). For the same sequence, the binding signal [7] was 1.23 fold enrichment (6-mer frequency, TF over GST control), the binding signal [8] was 1.15 fold enrichment (6-mer frequency, TF over GST control) and the binding signal [9] was 1.12 fold enrichment (6-mer frequency, TF over GST control). For the same sequence, the binding signal [10] was 1.25 fold enrichment (6-mer frequency, TF over GST control), the binding signal [11] was 1.43 fold enrichment (6-mer frequency, TF over GST control) and the binding signal [12] was 1.28 fold enrichment (6-mer frequency, TF over GST control). For the same sequence, the binding signal [13] was 1.29 fold enrichment (6-mer frequency, TF over GST control), the binding signal [14] was 1.16 fold enrichment (6-mer frequency, TF over GST control) and the binding signal [15] was 1.21 fold enrichment (6-mer frequency, TF over GST control). The binding signal [16] was 1.2 fold enrichment (6-mer frequency, TF over GST control), the binding signal [17] was 1.27 fold enrichment (6-mer frequency, TF over GST control) and the binding signal [18] was 1.23 fold enrichment (6-mer frequency, TF over GST control).

From article PMC7862700, “An all-to-all approach to the identification of sequence-specific readers for epigenetic DNA modifications on cytosine”
